Shown are actives, neighbours in structure and some others; about 19% of the full set was active somewhere.
TDP1 cell noCPT: qHTS for Inhibitors of human tyrosyl-DNA phosphodiesterase 1 (TDP1): qHTS in cells in absence of CPT; DT40 Tdp1-/- hTDP1 cells, no CPT, ATP luminescence, 48 h; Potency, µM (doses to about 46.2 µM), actives largely listed as inhibitors; 420,000 compounds, 15% hits; AID 686978, 2013; also: nearly all actives have a fitted effect of over 55% in size
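No-CPT arm: Tdp1-/-;hTDP1 DT40 cells (400/well) plus compounds, incubated ≥48 hr at 37 °C. Readout CellTiter-Glo luminescence.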
TDP1 cell CPT: qHTS for Inhibitors of human tyrosyl-DNA phosphodiesterase 1 (TDP1): qHTS in cells in presence of CPT; chicken DT40 Tdp1-/-;hTDP1 cells + 20 nM CPT, ATP luminescence, 48 h; Potency, µM (titrated, usually from 46.2 µM), most hits filed as inhibitors; 420,000 compounds, 12% hits; also: nearly all actives have a fitted effect of over 55% in size
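Chicken DT40 Tdp1-/- cells complemented with human TDP1, 400 cells/well, exposed to compounds plus 20 nM camptothecin for at least 48 h at 37 C; viability read as ATP content by CellTiter-Glo luminescence.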
TGFb SMAD3 inh: qHTS for Inhibitors of TGF-b; AID 588855, 2011; 410,000 compounds, 1.2% hits; HepG2 CAGA-GFP TGF-b/SMAD3 reporter, GFP fluorescence, 18 h; TGF-beta stimulated, 500 pg/mL final; Potency, µM (top dose mostly 46.1 µM), actives largely listed as inhibitors; also: nearly all actives have a fitted effect of over 65% in size
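HEPG2 CAGA-GFP cells (1000/well, DMEM with 1% FBS) were pre-incubated 2 h at 37 degrees C, given compound by pin tool, then stimulated with TGF-beta at 500 pg/mL final for 18 h before per-cell GFP fluorescence imaging.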
HepG2 tox: qHTS for Inhibitors of TGF-b: Cytotox Counterscreen | HepG2 CAGA-GFP viability, ATP luminescence, 18 h | Potency, µM (doses to about 46.1 µM), most hits filed as cytotoxic | 410,000 compounds, 0.76% hits
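CellTiter-Glo luminescence gave cytotoxicity after 18 hours at 37 degrees C. The cells were HepG2 CAGA-GFP in 1% FBS DMEM, stimulated with 500 pg/mL TGF-beta after compound addition. %Activity was normalised to no-cell wells (complete cell-killing) and DMSO (no toxicity), and curves were fitted and classified.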
TDP1 inh: qHTS Assay for Inhibitors of Tyrosyl-DNA Phosphodiesterase (TDP1). recombinant TDP1, AlphaScreen DNA substrate cleavage. Potency, µM (highest dose often 130 µM), most hits filed as inhibitors. 350,000 compounds, 0.28% hits; also: nearly all actives have a fitted effect of over 40% in size
Target sequence (Q9NUW8 whole entry, looked up): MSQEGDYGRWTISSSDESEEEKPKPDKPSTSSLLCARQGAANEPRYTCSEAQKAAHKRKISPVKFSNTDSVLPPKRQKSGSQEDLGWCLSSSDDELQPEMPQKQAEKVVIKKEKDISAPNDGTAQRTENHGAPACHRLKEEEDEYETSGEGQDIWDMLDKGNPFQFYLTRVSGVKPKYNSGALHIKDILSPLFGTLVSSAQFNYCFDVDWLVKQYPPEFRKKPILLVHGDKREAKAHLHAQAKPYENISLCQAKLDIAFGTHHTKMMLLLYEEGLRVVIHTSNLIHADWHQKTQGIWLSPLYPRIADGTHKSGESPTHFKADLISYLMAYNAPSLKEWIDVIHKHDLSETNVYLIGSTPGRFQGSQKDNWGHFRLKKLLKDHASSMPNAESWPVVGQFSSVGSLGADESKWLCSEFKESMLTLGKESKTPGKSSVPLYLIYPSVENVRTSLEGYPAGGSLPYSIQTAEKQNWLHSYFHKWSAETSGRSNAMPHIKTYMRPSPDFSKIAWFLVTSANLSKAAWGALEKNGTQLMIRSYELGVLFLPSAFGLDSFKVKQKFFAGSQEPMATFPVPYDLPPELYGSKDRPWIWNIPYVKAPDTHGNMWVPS
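E. coli-derived human Tdp1, 1 nM final. Cpd preinc 15 min RT; substrate 15 nM final, 5 min RT; AS bead mix 10 ug/ml final, 10 min RT. Signal loss = tyrosine-FITC cleavage. No-enzyme wells = max signal.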
IL1B secr inh: qHTS for Inhibitors of Inflammasome Signaling: IL-1-beta AlphaLISA Primary Screen; AID 743279, 2014; 360,000 compounds, 4.7% hits; activity change, % at 57.5 µM; THP-1 LPS/ATP IL-1B secretion, AlphaLISA, 16 h; active compounds read low; in the data active = activity change below about -50%; inconclusive = mostly about -30% to -49%
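THP-1 cells pretreated 1 hr with compounds (up to 57.5 uM final), then stimulated with LPS (250 ng/mL final) plus ATP (1.25 mM final); secreted IL-1B measured by AlphaLISA after 16 hr, decreased signal indicating inhibition.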
Hits are given with their value; – = inactive; ? = inconclusive; · = no result given; [ ] = remark or other dose. Unless noted, calls follow the shape of the dose curve; as a rule, active = well fitted curve in the direction sought with a large enough effect; inconclusive = small, poorly fitted or top-dose-only effect, or another doubt; inactive = no such curve, though single readings can be large; an effect the other way counts as inactive or inconclusive.

SMILES	TDP1 cell noCPT	TDP1 cell CPT	TGFb SMAD3 inh	HepG2 tox	TDP1 inh	IL1B secr inh
COCCn1c(C)cc(/C=N/NC(=O)c2cccnc2)c1C	–	–	–	–	–	–
CCOC(=O)CNS(=O)(=O)c1cc(-c2n[nH]c(=O)c3ccccc23)ccc1C	–	?	–	–	–	·
CCC(=O)N(Cc1cc(=O)[nH]c2ccccc12)c1ccc(OC)cc1	–	–	–	–	·	–
COc1ccc(/C=C2\SC(=S)N(CCCC(=O)N3CCN(C)CC3)C2=O)cc1	?	?	?	–	–[0.0935 µM]	-91
COC(=O)C1=C(C)N(Cc2ccccc2)C(=NCCc2c[nH]c3ccccc23)N[C@H]1c1cccc(F)c1	2.6µM	5.2µM	?	–	–	-50
CCOC(=O)c1c(NC(=O)CSc2cn(CCNC(=O)c3ccc(OC)cc3)c3ccccc23)sc2c1CCC2	–	?	?	–	–	·
Cc1ccc(NC(=O)C(OC(=O)c2cc(C)oc2C)c2ccccc2)cc1 (configuration not stated)	?	–	?	–	–	–
CCOC(=O)c1ccc(Nc2nc(C)cc(C)n2)cc1	–	–	–	–	–	–
O=C(NCCc1csc(-c2cccnc2)n1)c1ccc(F)c(F)c1	·	·	–	–	–	·
Cc1ccc(NC(=O)CSc2ncnc3ccccc23)cc1S(=O)(=O)N1CCOCC1	15µM	?	?	–	–	-100
CNC(=O)c1ccc(-c2sc3nc(N4CCOCC4)c4c(c3c2N)CCCC4)o1	14.6µM	20.6µM	–	–	–	–
Cc1ccc(Cl)cc1NC(=O)N1CCC(CN2CCCCCC2)CC1	?	?	–	–	–	·
COc1cc2oc3cc(C#Cc4ccc(N)cc4)ccc3c(=O)c2cc1OC	16µM	16µM	?	–	·	-61
CC1=C/C(=N\OC(=O)/C=C/c2ccccc2)C(C)=CC1=O	?	23.1µM	–	–	–	–
Cc1ccc(C(=O)NCCN2CCC(n3c(=O)[nH]c4ccccc43)CC2)cc1F	–	–	·	·	·	–
Cc1cc(C)cc(NS(=O)(=O)c2ccc3[nH]cc(C(=O)NC4CCCCC4)c(=O)c3c2)c1	16µM	23µM	?	11µM	–	·
CCSc1ncc(Cl)c(C(=O)Nc2ccc(S(=O)(=O)N3CCC(C)CC3)cc2)n1	5.8µM	15µM	?	–	–	·
Cc1ccc(NC(=S)NCCSc2ccc(Cl)cc2)cc1	?	–	?	–	–	-91
CC(C)(C)OC1NS(=O)(=O)OCC1NCOC(Cl)(Cl)Cl (configuration not stated)	3.7µM	3.3µM	–	–	·	–
CCOC(=O)Cc1csc(/N=C/c2c(O)n(-c3ccc(C)cc3C)c(=O)c3ccccc23)n1	16µM	?	–	–	–	–
O=C(Nc1ccccc1Cl)N1CCC2(CC1)Oc1ccccc1C(=O)N2Cc1ccc(F)cc1	21µM	?	–	–	–	·
COc1ccc(C2(C)CC(=O)NC2=O)cc1 (configuration not stated)	–	–	–	–	·	–
CN(C)CCNc1ncnc2c1sc1nc(N3CCCC3)c3c(c12)CC(C)(C)OC3	26µM	?	?	–	–	-82
CCCCCCCCCc1conc1C(=O)/C=C/c1oc2c(c1C)CCC(C)C2 (configuration not stated)	15µM	21µM	·	·	·	–
COc1ccc(CC(=O)NC(=S)Nc2ccc(S(=O)(=O)NC(C)(C)C)cc2)cc1	–	?	?	–	–	–
SMILES	TDP1 cell noCPT	TDP1 cell CPT	TGFb SMAD3 inh	HepG2 tox	TDP1 inh	IL1B secr inh
Cn1c(CCN2CCN(c3ccccn3)CC2)nc2cc(NC(=O)COc3ccccc3)ccc21	25.9µM	?	?	–	–	–
Cc1cc(C)nc(-n2nc(C)cc2NC(=O)c2cccc(S(=O)(=O)N3CCOCC3)c2)n1	20.6µM	?	–	–	–	–
O=C(NCCC1=CCCCC1)Nc1ccc2nsnc2c1	10µM	?	?	–	–	-94
O=C(N/N=C/c1c[nH]c2ccccc12)c1ccccc1Cl	–	–	–	–	·	–
Cc1cccc(C)c1Nc1c(-c2ccsc2)nc2ccc(Cl)cn12	7.3µM	?	–	–	–	·
CCc1ccc(-c2nc(CN3CCC(C(=O)NCCc4ccc(OC)c(OC)c4)CC3)c(C)o2)cc1	?	16µM	–	–	–	-54
CCn1c(SCC(=O)Nc2ccccc2C)nc2nc3c(cc2c1=O)COC(C)(C)C3	10µM	?	–	–	–	?
CCOC(=O)c1c(-c2ccc(F)cc2)csc1/N=C/N(C)C	–	–	–	–	–	-87.2
COCn1c2ccccc2c2nnc(C(=O)O)nc21	·	·	·	·	–[21 µM]	·
CCOC(=O)N(C)c1c(CC)nc2c(OCc3ccccc3C)cccn12	15µM	?	–	–	·	–
COc1ccc2c(N)c(C(=O)NN)[nH]c2c1	?	?	–	–	–	–
CCOc1ccccc1CNC(=O)c1cc(-c2ccc(Cl)s2)nc2ccccc12	13µM	–	–	–	–	·
CCOC(=O)c1ccc(N2C(=O)CC(N(C)CCc3ccc(OC)c(OC)c3)C2=O)cc1 (configuration not stated)	?	16µM	–	–	–	–
O=C(O)/C=C/C(=O)N1CCN(C(=O)/C=C/C(=O)O)CC1	–	–	–	–	–	–
Nc1cccc(Nc2nc(OC(C(F)(F)F)C(F)(F)F)nc(OC(C(F)(F)F)C(F)(F)F)n2)c1	23µM	21µM	?	11µM	–	-89
CC(=O)c1ccc(-c2ccc(C(=O)N(C)c3c(N)n(Cc4ccccc4)c(=O)[nH]c3=O)o2)cc1	–	–	–	–	·	–
COc1ccc(-n2nnnc2C(CCSC)N2CCN(C/C=C/c3ccccc3)CC2)cc1 (configuration not stated)	?	?	–	–	·	?
